Drawing on PubChem BioAssay (NCI), this text covers growth inhibition for 24 compounds.

Assay [1] is described as follows: NCI Yeast Anticancer Drug Screen. Data for the rad50 strain (AID 155).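 Further: 0% = growth of vehicle-only cultures of the same strain.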 To be noted: S. cerevisiae rad50 strain growth inhibition; at 50.0 µM; stronger effect = higher value. The method in brief:
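Compounds were tested on a yeast strain with an engineered DNA damage repair alteration; the reported value is growth inhibition normalised to vehicle treatment.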

A short description of assay [2]: NCI Yeast Anticancer Drug Screen. Data for the mec2-1 strain (AID 157). To be noted: S. cerevisiae mec2-1 strain, at 50.0 µM, stronger effect = higher value. In a few lines:
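Vehicle-treated cultures served as reference for growth inhibition of compound-exposed mec2-1 yeast.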

The nature of assay [3]: NCI Yeast Anticancer Drug Screen. Data for the cln2 rad14 strain (AID 165).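 Further: 0% = growth equal to vehicle treated cultures.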 Particulars: S. cerevisiae cln2 rad14 strain, at 50.0 µM, stronger effect = higher value. In a few lines: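 Each compound was tested on cln2 rad14 yeast. Inhibition of growth was calculated against vehicle-exposed controls.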
Assay [4] in a line: NCI Yeast Anticancer Drug Screen. Data for the mlh1 rad18 strain (AID 175). Particulars: S. cerevisiae mlh1 rad18 strain growth inhibition; at 50.0 µM; stronger effect = higher value. The method in brief: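 Vehicle-treated cultures served as the reference for growth inhibition in a yeast strain carrying DNA damage repair alterations exposed to each compound.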
Assay [5] in a line: NCI Yeast Anticancer Drug Screen. Data for the bub3 strain (AID 167). To be noted: S. cerevisiae bub3 mutant strain, at 50.0 µM, stronger effect = higher value. The method in brief:
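Growth of a checkpoint-deficient yeast mutant is measured after compound exposure. Values represent inhibition relative to vehicle.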

This is part of a sample that, as a whole, favours compounds with a hit. Of some 79,000 tested, about 15% had one in any assay. Unmarked numbers belong to inactive results. The source made the active and inactive calls. No stated cut-off is given here; in the data, active means growth inhibition above about 70%; inactive means the rest.

As for `O=c1c2ccccc2nc(-c2ccccc2)n1/N=C/c1ccccc1[N+](=O)[O-]`, the growth inhibition is 18.2% in assay [1], 1% in assay [2], 8.35% in assay [3] and -56.2% in assay [4].
Consider `CC1CC2(OC2C)C(=O)OC2CCN(C)C/C=C(/COC(=O)C1(C)O)C2=O` (configuration not stated), for which the growth inhibition in assay [1] was 2.3%; in assay [2], 7.05%; in assay [3], 4.85%; in assay [5], -10.8%; in assay [4], -52%.
On to `CC1=CC(=O)c2ccc(C)cc2C1=O`, for which the growth inhibition in assay [1] is -8.9%; in assay [2] it was -24.4%; in assay [3], -18.9%; in assay [4] it was 5.85%.
Turning to `C=C1C(=O)OC2/C=C(\CO)CC/C=C(\CO)CC(OC(=O)C(C)C)C12` (configuration not stated), the growth inhibition was -17% in assay [1]; -13.4% in assay [2]; 24.4% in assay [3]; -7% in assay [5]; -41.5% in assay [4].
In the case of `Nc1n[nH]c(=S)n1-c1ccc(Cl)cc1`, the values for the growth inhibition in assay [1], in assay [2] and in assay [4] were -14.3%, -29.6% and -13%, respectively.
`NC(=O)CC1OC(=O)Cc2cc3c(c(O)c21)C(=O)c1c(O)cccc1C3=O` (configuration not stated): the growth inhibition in assay [1] is 1.05%; in assay [2], 3.55%; in assay [3] it was 27.7%; in assay [5], 16.5%; in assay [4], -28.6%.
In the case of `NC(=S)NS(=O)(=O)c1ccc(N)cc1`, the growth inhibition in assay [1] was -24.6%; in assay [2], -38.2%; in assay [3], 4.35%; in assay [5], -16.4%; in assay [4], 8.3%.
Taken in the same sequence, the figures for `CC(C)=CCc1c(OC(=O)c2c(C)cc(O)cc2O)cc(CO)c(CO)c1O` were 5.1%, 11.4%, 5.95%, 8.65% and -54.9%.
Consider `Cc1ccc(/C=N/Nc2cnccn2)s1`, for which the growth inhibition in assay [1] was -30.9%; in assay [2], -25.2%; in assay [3], 15.2%; in assay [5], -41.2%; in assay [4] it was -9.3%.
On to `Cc1ccc2c(/C=C/c3ccc(N(C)C)cc3)ccc(C(C)C)cc1-2`, for which the growth inhibition in assay [1] is -5.4%; in assay [2], -41.3%; in assay [3] it was 1.75%; in assay [5] it was -22.2%; in assay [4], -53.2%.
The matching figures for `N#Cc1nc(C(F)(F)F)oc1N`: -2.6%, -1%, -7.85%, -3.3% and -42.4%.
Consider `O=C(Nc1cccc(NC(=O)C(=O)C2CCC3=C(Sc4ccccc4N3)C2=O)n1)C(=O)C1CCC2=C(Sc3ccccc3N2)C1=O` (configuration not stated), for which the growth inhibition in assay [1] was 2.5%; in assay [2], 13.8%; in assay [3] it was 5.2%; in assay [5] it was 29.9%; in assay [4], 1.2%.
Take `NC(Cc1ccc(S(=O)(=O)O)cc1)C(=O)NC(Cc1ccc(S(=O)(=O)O)cc1)C(=O)NC(Cc1ccc(S(=O)(=O)O)cc1)C(=O)NC(Cc1ccc(S(=O)(=O)O)cc1)C(=O)O` (configuration not stated): the growth inhibition in assay [1] is -6.5%; in assay [2] it was 5.65%; in assay [3], -2.3%; in assay [5], 5.85%; in assay [4] it was 8.85%.
Turning to `CC1CC(=O)N(N(C)C)C(C#N)(C#N)C1(C#N)C#N` (configuration not stated), the growth inhibition in assay [1] is 24.4%; in assay [2] it was 30.6%; in assay [3] it was 17.5%; in assay [5] it was 0.8%; in assay [4], 80.5% (active).
For the compound `CSc1nc(Br)nc2ncn(C3CC(Oc4ccc(C)cc4)C(COc4ccc(C)cc4)O3)c12` (configuration not stated), the growth inhibition in assay [1] was 16.7%; in assay [2], 1.7%; in assay [3], 0.7%; in assay [4] it was -4.75%.
In the case of `COc1ccc(N=c2ssc(SC)c2-c2ccccc2)cc1`, the growth inhibition in assay [1] was 15.4%; in assay [2] it was -11.4%; in assay [4], -0.8%.
Turning to `Cn1/c(=N\N=C\C(=O)O)sc2ccccc21`, the growth inhibition in assay [1] was -6.1%; in assay [2], -13.8%; in assay [4] it was 10.1%.
Take `Clc1cccc(Cl)c1Br`: the figures for the growth inhibition in assay [1], in assay [2] and in assay [4] were 7.45%, -26.2% and 16.9%, respectively.
Turning to `O=C(CN1C(=O)c2ccccc2C1=O)c1ccc(Br)cc1`, the growth inhibition in assay [1] was 14.2%; in assay [2], 16.1%; in assay [4], 12.9%.
Take `CCN(CC)C(C(=O)Nc1ccccc1)C(=O)Nc1ccccc1`: the growth inhibition was 3.7% in assay [1], 2.8% in assay [2] and -4.9% in assay [4].
On to `CC(C)N(C)c1ccc(N=Nc2cc(Cl)ccc2Cl)cc1`, for which the growth inhibition in assay [1] is -27.6%; in assay [2], -36.8%; in assay [4] it was -24.4%.
For the compound `Nc1nc(N)nc(-c2ccccc2Cl)n1`, the growth inhibition in assay [1] is 3.65%; in assay [2], -10.8%; in assay [4], 32.2%.
For the compound `COc1cc(C(=O)N/N=C/c2ccc(N(C)C)cc2)cc(OC)c1OC`, the results for the growth inhibition in assay [1], in assay [2] and in assay [4] were -32.2%, -45.2% and -20.8%, respectively.
For the compound `Clc1ccc(C=NCCN=Cc2ccc(Cl)c(Cl)c2)cc1Cl`, the growth inhibition in assay [1] is -14.5%; in assay [2], -20.3%; in assay [4], -9.3%.
